Data reported in ChEMBL document CHEMBL1157539, “Thousands of chemical starting points for antimalarial lead identification” (Nature, 2010).

Columns and labels:
Format in all cases: functional
Plasmodium falciparum [1] = experiment: GSK_TCMDC: Inhibition of Plasmodium falciparum 3D7 in whole red blood cells, using parasite LDH activity as an index of growth. Test compounds present at 2uM
Plasmodium falciparum [2] = experiment: GSK_TCMDC: Inhibition of Plasmodium falciparum Dd2 in whole red blood cells, using parasite LDH activity as an index of growth. Test compounds present at 2uM
HepG2 = experiment: GSK_TCMDC: Percent inhibition of human HepG2 cell line. Test compounds present at 10uM.

COCCSc1ccc(CC(C)NCC(O)c2cccc(Cl)c2)cc1.Cl (stereo not given)
Inhibition (Plasmodium falciparum [1]): 97%
Inhibition (Plasmodium falciparum [2]): 73%
Inhibition (HepG2): 2%

Cc1cc(-c2ncc[nH]2)ccc1-c1ccc(C(=O)N2CCc3cc4c(cc32)C2(CCN(C)CC2)CO4)cc1.Cl
Inhibition (Plasmodium falciparum [1]): 100%
Inhibition (Plasmodium falciparum [2]): 98%
Inhibition (HepG2): 32%

CCCCn1c(C)c(C(=O)OCC)c2cc(OC(C)=O)c(Br)cc21
Inhibition (Plasmodium falciparum [1]): 98%
Inhibition (Plasmodium falciparum [2]): 79%
Inhibition (HepG2): 0%

Cn1nc(C(F)(F)F)cc1-c1ccc(C(=O)NC2CCC(CN3CCC(c4c[nH]c5ccccc45)CC3)CC2)s1 (stereo not given)
Inhibition (Plasmodium falciparum [1]): 100%
Inhibition (Plasmodium falciparum [2]): 97%
Inhibition (HepG2): 45%

Cc1ccc(C[C@@H](C)NC[C@H](O)c2cccc(C(F)(F)F)c2)cc1.O=C(O)/C=C/C(=O)O
Inhibition (Plasmodium falciparum [1]): 100%
Inhibition (Plasmodium falciparum [2]): 79%
Inhibition (HepG2): 10%

CC(=O)N(Cc1ccccc1-c1ccc(CNCCc2ccccc2)cc1)C1CCN(Cc2ccccc2)CC1.O=C(O)C(F)(F)F
Inhibition (Plasmodium falciparum [1]): 100%
Inhibition (Plasmodium falciparum [2]): 85%
Inhibition (HepG2): 24%

CCC(C)CN1CCC(N(C)c2cc(NC(=O)c3ccc(F)cc3)ccn2)CC1.O=C(O)C(F)(F)F (stereo not given)
Inhibition (Plasmodium falciparum [1]): 93%
Inhibition (Plasmodium falciparum [2]): 32%
Inhibition (HepG2): 4%

O=C(NC1CCC(CN2CCC(c3c[nH]c4ccccc34)CC2)CC1)[C@H]1Cc2ccccc2CN1 (stereo not given in full)
Inhibition (Plasmodium falciparum [1]): 89%
Inhibition (Plasmodium falciparum [2]): 35%
Inhibition (HepG2): 29%

O=C(NC1CCC(CN2CCC(c3c[nH]c4ccccc34)CC2)CC1)c1cc(-c2cccc(Cl)c2)n(-c2ccc(Cl)cc2Cl)n1 (stereo not given)
Inhibition (Plasmodium falciparum [1]): 81%
Inhibition (Plasmodium falciparum [2]): 25%
Inhibition (HepG2): 53%

Cc1ccc(CC(C)NCC(O)c2cccc(C(F)(F)F)c2)cc1F.Cl (stereo not given)
Inhibition (Plasmodium falciparum [1]): 97%
Inhibition (Plasmodium falciparum [2]): 91%
Inhibition (HepG2): 15%
